High-throughput results: PubChem, National Center for Advancing Translational Sciences (NCATS)
VACV mCherry inh: inhibitors of vaccinia virus infection (mCherry reporter signal) | Vaccinia virus mCherry reporter infection, fluorescence | Potency, µM (series often up to 36.5 µM), for the others: at the highest dose activity change, negative = inhibition, usual class: inhibitors | 310,000 tested, 0.63% active | AID 720579; calls by dose curve; tested in A549 cells; further: potency means the concentration at half of the fitted maximal effect; nearly all actives have a fitted effect of over 35% in size
Marburg entry inh: blocks Marburg virus binding to or entry into cells | Potency, µM (doses to about 37.8 µM), without a hit: at the highest dose activity change, negative = inhibition, hits mostly inhibitors | AID 540276 | 300,000 tested, 1.8% active | Marburg virus pseudotyped entry inhibition, cell reporter; calls by dose curve; tested in HEK293 cells; further: potency means the concentration at half of the fitted maximal effect
VACV Venus inh: inhibitors of vaccinia virus (Venus reporter); Vaccinia virus Venus reporter expression, fluorescence; Potency, µM (series often up to 36.5 µM), for inactives: at the top dose activity change, negative = inhibition, usual class: inhibitors; 330,000 tested, 0.46% active; calls by dose curve; tested in A549 cells; further: potency means the concentration at half of the fitted maximal effect; nearly all actives have a fitted effect of over 30% in size
HCMV antiviral: inhibitors of human cytomegalovirus; HFF cells, HCMV-luciferase reporter, 72 h; stronger effect = lower value; activity change, negative = inhibition, % at 57.5 µM; 410,000 tested, 4.5% active; AID 1259415; in the data active means activity change below about -60%; inconclusive means no clear call, values can overlap the other calls; inactive means above about -39%
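After 16 h attachment at 37C, HFF cells received test compound and HCMV-luciferase (1 PFU/cell); reporter luminescence read 72 h later, data normalized against buffer-only and known inhibitor Salinomycin.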
LASV entry inh: blocks Lassa virus binding to or entry into cells; Lassa virus pseudotype entry inhibition, cell reporter; Potency, µM (series often up to 37.9 µM), without a hit: at the highest dose activity change, negative = inhibition, most hits filed as inhibitors; 300,000 tested, 1.2% active; AID 540256; calls by dose curve; tested in HEK293 cells; further: potency means the concentration at half of the fitted maximal effect; nearly all actives have a fitted effect of over 50% in size
HCV inh: blocks hepatitis C virus; Huh7.5.1 HCVcc-Cre infection, luciferase reporter, 44 h; Potency, µM (highest dose often 41.8 µM), inactives show at the top dose activity change, negative = inhibition, hits mostly inhibitors; 340,000 tested, 3.4% active; AID 651820; active means well fitted inhibition curve with a large enough effect; inconclusive means small, poorly fitted or top-dose-only effect, or another doubt; inactive means no such curve, though single readings can be large or run the other way; further: potency means the concentration at half of the fitted maximal effect
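Infectious HCVcc-Cre (~0.5 moi) was added to cells just after compound, with cells seeded 4 h earlier at 1,000 per well. Luciferase activity after 44 h culture reported infection; substrate was incubated 15 min at room temperature before reading.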
The depositor's hits bear a star; i = inactive; ? = inconclusive; / = no result given; ! = not active in a repeat; [ ] = dose if it differs, or a comment. Only some compounds are listed: those with a hit (about 7.8% of all), similar ones and a draw of the others. On the % scale 0 is the no-effect control and ±100 the full control effect.

SMILES	VACV mCherry inh	Marburg entry inh	VACV Venus inh	HCMV antiviral	LASV entry inh	HCV inh
CCCCOc1ccc(C(=O)NCCc2csc(-c3ccc(OC)cc3)n2)cc1	?	/	?	-61*	?	/
COc1ccc(/C=C2\CCc3ccccc3C2=O)cc1O	11µM*	11µM*	?	20	?	-9%
COCC(=O)Nc1cc(C(=O)N2CCc3sccc3C2)c2c(c1)nc(-c1ccncc1)n2C	-14%	/	-11%	/	/	/
COc1ccc(C(=O)Nc2nc(-c3ccc([N+](=O)[O-])cc3)c(-c3ccccc3)s2)cc1	/	-5%	2%	-18	-26%	6.3µM*
NS(=O)(=O)c1ccc(CCNc2ncnc3sccc23)cc1	/	?	/	?	?	5.6µM*
N#CC[n+]1cccc(Br)c1	37%	/	-3%	/	/	/
Cc1cccc(N2CCC(N3CCN(C4CCCCC4)C(CCO)C3)CC2)c1C (configuration not stated)	?	?	-10%	-75*	6%[46.1 µM]	?
COc1ccc(C(C)(C)C)cc1NC(=O)c1[nH]c(C)c(C(C)=O)c1C	i	10µM*	-15%	9	11µM*	?
CCN(CC)S(=O)(=O)c1cccc(C(=O)N/N=C/c2ccc(O)c(O)c2O)c1	i	1%	-7%	34	6%	7%
O=S(=O)(NCCC1=CCCCC1)c1ccc(Br)cc1	-9%	9%	-13%	-73*	?	-2%
CCOc1ccc(NC(=O)Cn2c(=O)c(CNc3ccc(CC)cc3)cc3cc4c(cc32)OCO4)cc1	-14%	/	6%	9	?	/
COc1ccc2[nH]c(C)cc(=O)c2c1	/	-6%	-12%	-13	-2%	12%
CCC1=C(c2ccc(C)cc2)S(=O)(=O)N=C1N1CCC(C(=O)NCCc2cccc(OC)c2)CC1	-8%	?	-16%	-6	/	/
COc1ccc(N2C(=O)C(CC(=O)Nc3ccc(F)cc3)N(CCC3=CCCCC3)C2=O)cc1 (configuration not stated)	i	-22%[46.1 µM]	-16%	-16	-20%[46.1 µM]	/
N#Cc1ccc2c(c1)C[C@]1(CCCCN3C(=O)c4ccccc4C3=O)Oc3c(c(=O)oc4ccc(F)cc34)[C@@H]2O1	/	-26%[14.2 µM]	/	/	/	/
CC1OC(OC2C(O)CC(OC3C(O)CC(OC4CCC5(C)C(CCC6C5CCC5(C)C(C7=CC(=O)OC7)C(O)CC65O)C4)OC3C)OC2C)CC(O)C1O (configuration not stated)	/	?	0.32µM*	-97*	0.32µM*	?
CN(CCO)C(=O)c1cn(C2CCN(Cc3cccc(C(F)(F)F)c3)CC2)nn1	-2%	/	-5%	/	/	/
O=C(/C=C/c1ccc(Cl)cc1Cl)Nc1cccc(S(=O)(=O)NC2=NCCCCC2)c1	?	2%	-26%	23	-20%	?
COc1ccc(-c2cc(-c3ccccc3)c(C#N)c(S(C)=O)n2)cc1 (configuration not stated)	/	?	/	-99*	?	22µM*
C=CC[C@H](CC(=O)N(CCO)Cc1ccccc1)C(=O)N[C@@H](COC(=O)[C@@H](CC=C)CC(=O)OC(C)(C)C)Cc1c[nH]c2ccccc12	?	/	11µM*	39	/	?
COc1ccc(-c2ccc(=O)n(CC(=O)Nc3cc(OC)ccc3OC)n2)cc1	-15%	/	-7%	1	-16%[46.1 µM]	/
Cc1[nH]c2ccccc2c1C(=O)CSc1nc2ncc(Cl)cc2[nH]1	-7%	-10%	-18%	-62*	?	0%
COC(=O)c1ccc(/C=C2/SC(=S)N(CCCC(=O)Nc3ccccn3)C2=O)cc1	i	?	-8%	-85*	-15%	0%
CCc1c(C)sc2c1CCN(C(=O)Nc1ccc(F)c(Cl)c1)C2c1ccc(F)cc1 (configuration not stated)	-19%	/	-2%	-104*	?	/
C=CCN=C1NN=C(c2ccc3c(c2)OCCO3)CS1	?	0.92µM*	-16%	-33	0.46µM*	-18%
SMILES	VACV mCherry inh	Marburg entry inh	VACV Venus inh	HCMV antiviral	LASV entry inh	HCV inh
Cc1c2cnn(CC(=O)NCCN3CCOCC3)c(=O)c2c(C)n1Cc1ccc(F)cc1	i	/	-4%	-72*	/	12%
CCOC(=O)N1CCN(C(=O)CSc2nc3nc(C)cc(C)n3n2)CC1	-12%	22%	-19%	22	22%	34%
CC(=O)Nc1ccc(SCC(=O)c2cc(C)n(-c3ccccc3F)c2C)cc1	-17%	6.5µM*	-12%	-95*	?	?
c1ccc2c(c1)nc(N1CCCCCC1)c1ccccc12	-20%	?	-8%	-28	?	-23%
COc1ccc(CNC(=O)CCc2nc3cccnc3n2Cc2ccccc2)cc1	-12%	9%[46.1 µM]	-9%	12	17%[46.1 µM]	/
Cc1cccc(NC(=O)CSc2ccc(-c3ccccn3)nn2)c1	?	/	-19%	-105*	-9%[46.1 µM]	/
COc1ccc(-c2c(-c3cc(OC)cc(OC)c3)n(C)c3ccc(-c4ccc(S(N)(=O)=O)cc4)cc23)cc1	70%	/	198%	-16	/	10µM*
CC1CCC(NC(=O)c2ccc3c(c2)N(Cc2cccc(Cl)c2)C(=O)c2ccccc2S3(=O)=O)CC1 (configuration not stated)	-11%	/	-6%	?	10%[46.1 µM]	/
O=C(Nc1nc2ccccc2[nH]1)c1ccccc1OC(F)F	-2%	?	-7%	80	?	-13%
Cc1ccc(N(Cc2ccccc2)C(=O)CSC(C)C(=O)Nc2cc(C)on2)cc1 (configuration not stated)	-19%	/	2%	-64*	/	/
Cn1cc(CCCBr)c2ccccc21	/	/	/	10	/	/
O=C(CCN1C(=O)/C(=C/c2ccccc2F)SC1=S)NCCc1ccc(O)cc1	/	/	/	-93*	/	?
O=C(c1ccc(F)cc1)N1CCC(C(=O)N2CCN(Cc3ccc4c(c3)OCO4)CC2)CC1	i	-2%	-20%	-1	8%	?
COC(=O)c1c(NC(=O)c2ccccc2N(C)S(=O)(=O)c2ccccc2)sc2c1CCCC2	/	4.5µM*	?	?	?	?
COc1ccc(-n2c(=O)c3c(c4cc(OC)ccc4n3C)n(C)c2=O)cc1	-6%	/	-1%	5	18%[46.1 µM]	/
O=C(O)CCSc1nc2ccccc2n1-c1ccccc1	-10%	-11%[46.1 µM]	-6%	31	4%[46.1 µM]	7%
Cc1nc2c(c(C)nn2-c2ccccc2)c(C)c1CCC(=O)Nc1ccccc1	-15%	13%[46.1 µM]	-13%	1	19%[46.1 µM]	/
O=C(Cn1c(=O)c2cc(Cl)ccc2n2nncc12)Nc1ccccc1	-6%	2%[46.1 µM]	-3%	8	-4%[46.1 µM]	/
Cc1nn(Cc2ccccc2)c(Cl)c1C(=O)OC(C)C(=O)Nc1ccc(F)cc1Cl (configuration not stated)	i	13µM*	-7%	-65*	3.2µM*	?
S=c1[nH]nc(COc2ccccc2)n1/N=C/c1ccc(Br)cc1	/	/	/	-16	/	3%
